Laboratory results: PubChem BioAssay (NCI)
About 83,000 compounds went through this panel and 20% of them were active in at least one assay; those are over-represented in the sample as a whole.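 A percent growth of 40 corresponds to 60% growth inhibition; 0 means no net growth; -100 means all cells died. Active threshold: below 10.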 Unmarked numbers belong to inactive results. Activity calls are given as the source filed them.

Key:
Assay in all cases: NCI-60 one-dose screen, 48 h (100 = growth as untreated, 0 = no growth, -100 = all killed)
Settings in all cases: 10 µM unless noted
NCI-H23 lung = test system: NCI-H23 lung
NCI-H226 lung = test system: NCI-H226 lung
NCI-H322M lung = test system: NCI-H322M lung
HOP-62 NSCLC = test system: HOP-62 NSCLC
NCI-H460 lung = test system: NCI-H460 lung
HOP-92 NSCLC = test system: HOP-92 NSCLC
A549/ATCC NSCLC = test system: A549/ATCC NSCLC
786-0 renal = test system: 786-0 renal
COLO 205 colon = test system: COLO 205 colon
DU-145 prostate = test system: DU-145 prostate
K-562 leukemia = test system: K-562 leukemia
MALME-3M melanoma = test system: MALME-3M melanoma
MDA-MB-231 breast = test system: MDA-MB-231 breast
RXF 393 renal = test system: RXF 393 renal
SF-268 CNS = test system: SF-268 CNS
SF-295 CNS = test system: SF-295 CNS
SF-539 CNS = test system: SF-539 CNS
UACC-257 melanoma = test system: UACC-257 melanoma
M14 melanoma = test system: M14 melanoma
NCI-H522 lung = test system: NCI-H522 lung

Row | Structure (SMILES) | growth (NCI-H23 lung) | growth (NCI-H226 lung) | growth (NCI-H322M lung) | growth (HOP-62 NSCLC) | growth (NCI-H460 lung) | growth (HOP-92 NSCLC) | growth (A549/ATCC NSCLC) | growth (786-0 renal) | growth (COLO 205 colon) | growth (DU-145 prostate) | growth (K-562 leukemia) | growth (MALME-3M melanoma) | growth (MDA-MB-231 breast) | growth (RXF 393 renal) | growth (SF-268 CNS) | growth (SF-295 CNS) | growth (SF-539 CNS) | growth (UACC-257 melanoma) | growth (M14 melanoma) | growth (NCI-H522 lung) [%]
1 | CO[C@H](C(=O)O)[C@@H]1Cc2cc3cc(OC4CC(OC5CC(O)C(O)C(C)O5)C(O)C(C)O4)c(C)c(O)c3c(O)c2C(=O)[C@H]1OC1CC(OC2CC(OC3CC(C)(O)C(O)C(C)O3)C(O)C(C)O2)C(O)C(C)O1 (some centres not stated) | -0.124% (active) | 0.862% (active) | 21.6% | 20.7% | 11.2% | 24.7% | 13.7% | 10.3% | -12.5% (active) | 21.5% | 11.8% | -10.4% (active) | 19.9% | -57.1% (active) | 29.3% | 11.2% | -23.1% (active) | 7.77% (active) | -8.35% (active) | 
2 | COC(=O)[C@@H](C)C[C@H](Cc1ccccc1)NC(=O)c1csc([C@@H](C[C@H](C(C)C)N(C)C(=O)[C@@H](NC(=O)[C@H]2CCCCN2C)c2ccc(F)cc2)OC(C)=O)n1 | 25.6% | 29.4% | 37.4% | 3.87% (active) | 3.62% (active) | 4.81% (active) | 13.9% | 15.7% | -53.8% (active) | 6.65% (active) | 2.45% (active) | 65.8% | -9.8% (active) | 74.7% | 13.2% | 3.25% (active) | -17.9% (active) | 53.2% | -6.9% (active) | 
3 | CN1C(=O)N[C@H]2[C@@H]3NC(=O)c4ccc(Br)n4[C@@H]3C[C@]21O | -14.5% (active) | -17.4% (active) | -6.85% (active) | -31.8% (active) | -10.6% (active) | -9.65% (active) | -9.09% (active) | -19.3% (active) | -49.5% (active) | -8.47% (active) | -2.38% (active) | -27.3% (active) | -28% (active) | -27.5% (active) | -2.59% (active) | -36.2% (active) | -59.8% (active) |  | -70.8% (active) | 
4 | O=C1CC2(CC3(Cl)C(Cl)=C(Cl)C2(Cl)C3(Cl)Cl)C(=O)O1 (configuration not stated) | 96.8% | 110% | 99.3% | 91.6% | 112% | 107% | 105% | 96.3% | 126% | 101% | 97.9% | 101% | 128% | 107% | 114% | 100% | 114% | 107% | 95.4% | 
5 | [Au+].[N-]=C=O.c1ccc(CN2[CH-]N(Cc3ccccc3)C(c3ccccc3)=C2c2ccccc2)cc1 | 79.5% | 107% | 112% | 116% | 98.5% | 81.4% | 92.7% | 90.2% | 92.5% | 86.5% | 20.8% | 70% | 86.4% | 83% | 84.5% |  | 110% | 99.8% | 81.3% | 
6 | N/C(=N/N=C/c1ccncc1)N[N+](=O)[O-] | 99.5% | 99.2% | 99.5% | 89.3% | 112% | 115% | 98.3% |  | 102% | 108% | 90% | 96.2% |  | 121% | 102% | 99.5% | 94.3% | 102% | 104% | 101
7 | C#Cc1ccc2c(c1)C(c1ccccc1)=NCC(=O)N2C | 63.3% | 69% | 77.7% | 49.8% | 17.4% | 72.2% | 53.6% | 59% | 15.8% | 70.1% | 15.6% | 74.5% | 50.8% | 83.8% | 58.8% | 25% | 41.4% | 68.5% | 18.5% | 
8 | C=C1C(=O)O[C@H]2[C@H]1CC/C(COC(=O)C(=O)c1cn(Cc3ccccc3)c3ccccc13)=C\CC[C@@]1(C)O[C@@H]21 | -51.7% (active) | -70.3% (active) | -25.6% (active) | 2.07% (active) | -11.4% (active) | -46.7% (active) | -42.7% (active) | -75.3% (active) | -52.4% (active) | -54.1% (active) | 5.58% (active) | -41.7% (active) | -57.2% (active) | -90.2% (active) | -57.5% (active) | 18.8% | -51.3% (active) | -65.4% (active) | -66% (active) | 
9 | COC(C(=O)[C@@H](O)[C@@H](C)O)[C@@H]1Cc2cc3cc(O[C@H]4C[C@@H](O[C@H]5C[C@@H](O)[C@H](O)C(C)O5)[C@H](O)C(C)O4)c(C)c(O)c3c(O)c2C(=O)[C@H]1O[C@H]1C[C@@H](O[C@H]2C[C@@H](O[C@H]3C[C@@H](O)[C@@H](O)C(C)O3)[C@@H](O)C(C)O2)[C@H](O)C(C)O1 (some centres not stated) | -0.735% (active) | -22.2% (active) | 14% | -4.46% (active) | 7.75% (active) | 13.3% | 2.42% (active) | -1.51% (active) | -43.3% (active) | 17.5% | 9.59% (active) | -38.7% (active) | 3.75% (active) | -60.5% (active) | 24.4% | 12.9% | 1.03% (active) | -38.6% (active) | 8.68% (active) | 
10 | CSc1nc(Cl)cc(N2CC2)n1 | 103% | 108% | 128% | 103% | 105% | 93% | 102% | 104% | 139% | 110% | 120% | 105% | 106% | 111% | 99.1% | 115% | 98.8% | 107% | 114% | 
11 | CCCCCCCCOC(=O)CCN1CC1 | 111% | 93.5% | 107% |  | 115% | 77% | 99.1% | 107% | 116% | 98.5% | 119% | 110% | 114% | 107% | 95.9% | 120% | 99.4% | 103% | 107% | 121
12 | CCC(=O)Nc1ccc(Cl)c(Cl)c1 | 96.5% | 102% | 93.5% | 93.7% | 111% | 76.8% | 92.5% | 91.1% | 107% | 115% | 97.6% | 102% | 92.2% | 101% | 105% | 98.3% | 92.4% | 102% | 103% | 
13 | Fc1c[c-]c(-c2ccccn2)c(F)c1.[CH3-].[Pt+2].c1ccc([PH+](c2ccccc2)c2ccccn2)cc1 | 0.331% (active) | -53.6% (active) | 19.4% | 22.3% | 3.22% (active) | -25.6% (active) | 11.5% | -1.65% (active) | -31.5% (active) | 15.9% | 4.86% (active) | -75.5% (active) | -70.6% (active) | -64.8% (active) | 22.8% | 5.67% (active) | -46.7% (active) | 0.865% (active) | -30.4% (active) | 
14 | Nc1ccc2c(c1)Cc1cc(Br)ccc1-2 | 90.5% | 95.4% | 105% | 101% | 104% | 78% | 100% | 108% | 117% | 109% | 92.2% | 118% | 84% | 112% | 88% | 107% | 100% | 122% | 118% | 
15 | CCCCCCCCCCCCCCCCCC1OC[C@H](COC(=O)O[C@@H](C(=O)O[C@H]2C[C@@]3(O)[C@@H](OC(=O)c4ccccc4)[C@@H]4[C@]5(OC(C)=O)CO[C@@H]5C[C@H](O)[C@@]4(C)C(=O)[C@H](OC(C)=O)C(=C2C)C3(C)C)[C@@H](NC(=O)c2ccccc2)c2ccccc2)O1 (some centres not stated) | 42.7% | 94.3% | 47.4% | 66.3% | 20.9% | 75% | 43.9% | 91.2% | 13.3% | 45.7% | 37.5% | 58.9% | 47.2% | 65.2% | 73.3% | 53% | 43.3% | 72.2% | 29.6% | 
